Laboratory results taken from PubChem BioAssay (NCATS).
Results filed as inconclusive are left out. Calls of active or inactive are those of the source. Unless noted, calls follow the shape of the dose curve; as a rule, active = well fitted curve in the direction sought with a large enough effect; inconclusive = small, poorly fitted or top-dose-only effect, or another doubt; inactive = no such curve, though single readings can be large; an effect the other way counts as inactive or inconclusive.

How the values were obtained:
[1] = AP1 Signaling Pathway (AID 357; active = well fitted curve in either direction with a large enough effect, not every such curve was filed as active;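 also: ME-180 reporter cells stimulated with EGF at its EC50 level; % is scaled to controls: 0 for no effect and ±100 for the full control effect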)
How it was run: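 A ratiometric CCF4 readout (405 nm excitation; 460 and 530 nm emission) quantified AP-1-driven beta-lactamase in ME-180 cells after 5 h with compound and EC50 EGF; AC50 values were derived for activators and inhibitors.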

[2] = Stat Signaling Pathway (AID 446; active = well fitted curve in either direction with a large enough effect, not every such curve was filed as active;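 also: ME-180 cervical cancer cells given 40 pM IL-6 alongside compound; SIE-controlled beta-lactamase reporter measured as 460/530 nm FRET emission ratio; % is scaled to controls: 0 for no effect and ±100 for the full control effect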)
How it was run: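 FRET read-out (405 nm excitation, 460/530 nm emission) of a beta-lactamase reporter under a STAT-inducible element in ME-180 cervical carcinoma cells. Cells with compound receive 40 pM IL-6 for 5 h. Values are normalised to AC90 stimulation and AC90 JAK-inhibitor controls.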

[3] = target: Glucocorticoid receptor (Homo sapiens) (UniProt P04150); experiment: GR-GFP Redistribution (AID 450;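 active = compounds whose dose series gives a full or clear partial fitted curve of increased nuclear translocation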; also: potency is read from the fitted curve at half-maximal effect); settings: U2OS GR-GFP nuclear translocation, laser cytometry, 2 h
[4] = target: Glucocorticoid receptor (Homo sapiens) (UniProt P04150); experiment: GR-EFC Redistribution (AID 451; calls by dose curve; also: potency is read from the fitted curve at half-maximal effect); settings: CHO-K1 GR-EFC translocation, beta-gal luminescence, 2 h
How it was run: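 CHO-K1 cells expressing nuclear EA and GR-ED fragments of b-gal; compounds titrated up to 46 uM final, 2 h at 37 C. GR nuclear translocation read as complemented b-gal luminescence after 1 h RT detection.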

[5] = target: Mitogen-activated protein kinase 10 (Mus musculus) (UniProt Q61831); experiment: JNK3 AlphaScreen Assay (AID 530; active = well fitted curve in either direction with a large enough effect, not every such curve was filed as active;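 also: kinase came from lysate of stimulated human HepG2 cells; signal reports phosphorylation of biotinylated GST-cJun 1-79 at Ser73 with 10 µM ATP; % is scaled to controls: 0 for no effect and ±100 for the full control effect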)
How it was run: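 HepG2 lysate (IL-1b/TNFa pre-activated) + biotin-GST-cJun 1-79 + anti-pSer73 cJun; cpd titration, 15 min RT; ATP 10 uM start; Tris pH 7.6, MgCl2, DTT, vanadate; beads in EDTA buffer; AlphaScreen.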

[6] = qHTS Assay for Lipid Storage Modulators (AID 1519; calls by dose curve); settings: Drosophila S3 cells, BODIPY lipid droplet/cell ratio, laser cytometry, cells loaded with oleic acid
How it was run: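 Cells seeded at 5,000 per well were treated with compounds over a concentration series and loaded with oleic acid (400 uM, as added). Lipid droplet fluorescence (488 nm excitation, 500-530 nm channel) was read by laser-scanning cytometry and normalized to 20 uM Triacsin C.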

[7] = target: ATP-dependent 6-phosphofructokinase (Trypanosoma brucei brucei) (UniProt O15648); experiment: qHTS Assay to Find Inhibitors of T. brucei phosphofructokinase: hit validation (AID 492961);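 also: luminescence reports ADP formed as PFK phosphorylates fructose-6-phosphate with ATP; % is scaled to controls: 0 for no effect and ±100 for the full control effect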
How it was run: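 Compounds titrated; %activity normalized to 0x and 1x enzyme controls, curve-fitted. Readout: ADP-Glo luminescence after 45 min room-temperature reaction of 1.25 nM PFK, 0.1 mM ATP, 0.5 mM F6P, pH 8.0.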

[8] = target: Ubiquitin carboxyl-terminal hydrolase 1 (Homo sapiens) (UniProt O94782); experiment: Inhibitors of USP1/UAF1: Pilot qHTS (AID 504865);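 also: rhodamine fluorescence freed from ubiquitin-rhodamine substrate followed over time; top concentration of the series differs between compounds; % is scaled to controls: 0 for no effect and ±100 for the full control effect; nearly all actives have a fitted effect of over 35% in size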
How it was run: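 Deubiquitinase activity followed as kinetic rhodamine fluorescence release from 150 nM Ub-Rho. 1 nM USP1/UAF1 with compound, after 15 min room-temperature preincubation, in HEPES pH 7.8 buffer containing TCEP, EDTA, BSA and Tween-20.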

[9] = target: Luciferin 4-monooxygenase (Photinus pyralis) (UniProt P08659); experiment: Biochemical firefly luciferase enzyme assay for NPC (AID 624030);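 also: purified P. pyralis luciferase at 10 nM with luciferin and ATP substrate; 0% = DMSO and -100% = full luciferase inhibition by PTC124 control; nearly all actives have a fitted effect of over 70% in size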
How it was run: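 Purified P. pyralis luciferase at 10 nM in 50 mM Tris Acetate (final), luminescence read within 5 minutes of enzyme addition to compounds. Activity normalised to PTC124 versus DMSO; concentration-response curves classed by r2, magnitude and activity.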

[10] = qHTS profiling for inhibitors of Plasmodium falciparum proliferation (AID 504749); also: potency is read from the fitted curve at half-maximal effect;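 as to activity, negative = inhibition: 0% = DMSO vehicle and full inhibition = artemisinin control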; as to all read-outs here: nearly all actives have a fitted effect of over 60% in size; settings: P. falciparum in erythrocytes, SYBR Green DNA, 72 h; for activity, negative = inhibition: at 12.8 µM (top of the series)
How it was run: (§1)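 SYBR Green fluorescence (ex 485 nm, em 535 nm) reports parasite DNA after 72 h compound exposure of infected red cells at 0.3% parasitemia, 2.5% hematocrit; signal normalized to 0.29 uM artemisinin and vehicle wells.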

DIV14 = experiment: as above; settings: P. falciparum in erythrocytes, SYBR Green DNA, 72 h; series mostly up to 12.8 µM
How it was run: as §1

N140 = experiment: as above; settings: P. falciparum in erythrocytes, SYBR Green DNA, 72 h; series mostly up to 12.8 µM
How it was run: as §1

SC27B = experiment: as above; settings: P. falciparum in erythrocytes, SYBR Green DNA, 72 h; series mostly up to 12.8 µM
How it was run: as §1

W2 = experiment: as above; settings: P. falciparum in erythrocytes, SYBR Green DNA, 72 h; series mostly up to 12.8 µM
How it was run: as §1

[11] = target: 3',5'-cyclic-AMP phosphodiesterase 4B (Homo sapiens) (UniProt Q07343); experiment: qHTS Assay for Inhibitors of PDE-IV (AID 607; active = well fitted activation curve with a large enough effect in the main read-out, with a control signal flat, not every such curve was filed as active; also: % of control where 0% means no effect)
How it was run: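 Cell-based read-out of cAMP via a modified cyclic nucleotide-gated channel and membrane potential dye (535/590 nm) in HEK293 cells expressing PDE4 endogenously. Compounds tested up to 22.9 uM final; 100 uM RO 20-1724 reference.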

[12] = NFAT Signaling Pathway (AID 444; active = well fitted curve in either direction with a large enough effect, not every such curve was filed as active); settings: Jurkat NFAT-bla M1, carbachol, beta-lactamase ratio, 5 h; at 17.2 µM (top of the series) unless noted
How it was run: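 Jurkat cells with NFAT-driven β-lactamase reporter and co-expressed M1 receptor, stimulated with carbachol (final 1 uM, ~EC50), compound titration, 5 h at 37 °C. CCF4 loaded 1 h at RT; 460/530 nm ratio gave %activity and AC50.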

C2A = experiment: qHTS profiling for inhibitors of Plasmodium falciparum proliferation (AID 504749); also: nearly all actives have a fitted effect of over 60% in size; also: potency is read from the fitted curve at half-maximal effect;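 as to activity, negative = inhibition: 0% = DMSO vehicle and full inhibition = artemisinin control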; settings: P. falciparum in erythrocytes, SYBR Green DNA, 72 h; series mostly up to 12.8 µM
How it was run: as §1

CP238 = experiment: as above; settings: P. falciparum in erythrocytes, SYBR Green DNA, 72 h; series mostly up to 12.8 µM
How it was run: as §1

CP252 = experiment: as above; settings: P. falciparum in erythrocytes, SYBR Green DNA, 72 h; series mostly up to 12.8 µM
How it was run: as §1

JCK = experiment: as above; settings: P. falciparum in erythrocytes, SYBR Green DNA, 72 h; series mostly up to 12.8 µM
How it was run: as §1

[13] = measured here: cell count channel max response
[14] = measured here: lipid channel max response

Sequence of Ubiquitin carboxyl-terminal hydrolase 1 (Homo sapiens) (O94782 whole entry, looked up): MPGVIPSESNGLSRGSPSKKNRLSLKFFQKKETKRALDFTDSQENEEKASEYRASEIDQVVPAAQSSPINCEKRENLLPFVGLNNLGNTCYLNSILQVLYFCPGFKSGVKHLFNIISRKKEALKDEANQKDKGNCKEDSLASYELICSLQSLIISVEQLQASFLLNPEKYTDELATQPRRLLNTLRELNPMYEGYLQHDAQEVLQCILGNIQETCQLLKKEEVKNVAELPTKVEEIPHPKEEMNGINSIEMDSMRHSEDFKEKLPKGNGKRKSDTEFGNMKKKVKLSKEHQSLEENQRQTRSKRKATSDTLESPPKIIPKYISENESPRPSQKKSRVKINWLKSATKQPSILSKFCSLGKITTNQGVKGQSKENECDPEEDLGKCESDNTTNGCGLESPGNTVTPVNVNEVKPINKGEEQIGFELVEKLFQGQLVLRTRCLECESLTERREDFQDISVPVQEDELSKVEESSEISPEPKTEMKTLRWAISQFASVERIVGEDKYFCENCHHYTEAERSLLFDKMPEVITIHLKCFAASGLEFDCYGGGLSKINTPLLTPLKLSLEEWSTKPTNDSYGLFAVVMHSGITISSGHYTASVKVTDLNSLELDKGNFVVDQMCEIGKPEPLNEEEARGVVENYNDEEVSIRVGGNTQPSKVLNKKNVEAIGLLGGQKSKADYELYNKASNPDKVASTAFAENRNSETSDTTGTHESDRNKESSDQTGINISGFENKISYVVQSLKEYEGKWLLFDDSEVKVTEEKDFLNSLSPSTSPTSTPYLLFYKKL
Sequence of Glucocorticoid receptor (Homo sapiens) (P04150 whole entry, looked up, the tested form may be a part): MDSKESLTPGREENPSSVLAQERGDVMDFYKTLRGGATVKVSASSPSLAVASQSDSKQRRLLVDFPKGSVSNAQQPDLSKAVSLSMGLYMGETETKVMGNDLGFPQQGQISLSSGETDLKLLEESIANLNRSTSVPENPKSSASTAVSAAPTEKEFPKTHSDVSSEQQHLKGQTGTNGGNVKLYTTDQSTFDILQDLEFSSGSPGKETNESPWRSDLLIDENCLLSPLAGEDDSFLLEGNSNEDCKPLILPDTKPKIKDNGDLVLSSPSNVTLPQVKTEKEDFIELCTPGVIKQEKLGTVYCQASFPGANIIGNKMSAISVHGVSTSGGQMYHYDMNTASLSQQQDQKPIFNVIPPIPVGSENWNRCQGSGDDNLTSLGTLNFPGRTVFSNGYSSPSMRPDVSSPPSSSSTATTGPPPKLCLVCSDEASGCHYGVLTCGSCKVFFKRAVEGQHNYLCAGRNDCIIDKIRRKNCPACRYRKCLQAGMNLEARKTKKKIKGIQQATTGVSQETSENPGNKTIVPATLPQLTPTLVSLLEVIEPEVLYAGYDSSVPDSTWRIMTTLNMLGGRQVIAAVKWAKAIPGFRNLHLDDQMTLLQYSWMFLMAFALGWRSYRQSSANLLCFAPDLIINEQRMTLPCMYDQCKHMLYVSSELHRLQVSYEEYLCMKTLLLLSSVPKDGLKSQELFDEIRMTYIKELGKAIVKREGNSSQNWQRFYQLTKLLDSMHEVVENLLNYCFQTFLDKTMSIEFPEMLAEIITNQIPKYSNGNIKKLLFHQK
Sequence of Luciferin 4-monooxygenase (Photinus pyralis) (P08659 whole entry, looked up): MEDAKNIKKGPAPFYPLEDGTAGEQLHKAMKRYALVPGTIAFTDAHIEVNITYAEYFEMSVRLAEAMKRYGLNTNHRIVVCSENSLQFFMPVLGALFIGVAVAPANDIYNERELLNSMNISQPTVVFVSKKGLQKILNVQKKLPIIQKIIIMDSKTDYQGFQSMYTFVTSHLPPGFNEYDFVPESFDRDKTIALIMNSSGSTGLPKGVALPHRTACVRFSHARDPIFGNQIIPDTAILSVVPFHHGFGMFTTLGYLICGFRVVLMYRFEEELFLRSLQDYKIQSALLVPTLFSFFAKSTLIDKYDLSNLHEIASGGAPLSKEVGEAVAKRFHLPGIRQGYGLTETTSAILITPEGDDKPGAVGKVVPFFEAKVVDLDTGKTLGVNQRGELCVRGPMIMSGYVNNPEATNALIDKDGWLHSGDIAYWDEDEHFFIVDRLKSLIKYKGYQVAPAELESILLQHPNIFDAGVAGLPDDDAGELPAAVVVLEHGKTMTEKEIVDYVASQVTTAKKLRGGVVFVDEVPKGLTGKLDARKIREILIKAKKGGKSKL
Sequence of 3',5'-cyclic-AMP phosphodiesterase 4B (Homo sapiens) (Q07343 whole entry, looked up): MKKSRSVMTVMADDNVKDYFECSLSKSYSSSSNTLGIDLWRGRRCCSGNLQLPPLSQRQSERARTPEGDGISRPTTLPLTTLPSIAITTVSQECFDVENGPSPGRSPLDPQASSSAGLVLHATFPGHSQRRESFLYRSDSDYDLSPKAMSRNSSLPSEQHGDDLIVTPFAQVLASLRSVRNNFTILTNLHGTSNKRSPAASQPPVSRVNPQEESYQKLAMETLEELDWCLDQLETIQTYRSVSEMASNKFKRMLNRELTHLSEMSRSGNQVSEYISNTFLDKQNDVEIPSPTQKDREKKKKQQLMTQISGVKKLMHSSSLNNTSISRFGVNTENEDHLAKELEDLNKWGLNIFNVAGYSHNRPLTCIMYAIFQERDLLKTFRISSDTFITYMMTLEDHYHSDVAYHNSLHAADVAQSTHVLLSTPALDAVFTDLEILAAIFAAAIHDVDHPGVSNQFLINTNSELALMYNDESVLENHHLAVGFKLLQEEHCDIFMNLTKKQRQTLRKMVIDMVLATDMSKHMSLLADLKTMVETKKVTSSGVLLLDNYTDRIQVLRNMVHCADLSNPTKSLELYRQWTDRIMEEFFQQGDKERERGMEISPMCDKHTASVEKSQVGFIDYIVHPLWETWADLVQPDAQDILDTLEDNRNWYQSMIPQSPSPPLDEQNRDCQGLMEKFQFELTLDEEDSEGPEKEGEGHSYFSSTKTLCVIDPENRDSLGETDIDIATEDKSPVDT
Sequence of ATP-dependent 6-phosphofructokinase (Trypanosoma brucei brucei) (O15648 whole entry, looked up): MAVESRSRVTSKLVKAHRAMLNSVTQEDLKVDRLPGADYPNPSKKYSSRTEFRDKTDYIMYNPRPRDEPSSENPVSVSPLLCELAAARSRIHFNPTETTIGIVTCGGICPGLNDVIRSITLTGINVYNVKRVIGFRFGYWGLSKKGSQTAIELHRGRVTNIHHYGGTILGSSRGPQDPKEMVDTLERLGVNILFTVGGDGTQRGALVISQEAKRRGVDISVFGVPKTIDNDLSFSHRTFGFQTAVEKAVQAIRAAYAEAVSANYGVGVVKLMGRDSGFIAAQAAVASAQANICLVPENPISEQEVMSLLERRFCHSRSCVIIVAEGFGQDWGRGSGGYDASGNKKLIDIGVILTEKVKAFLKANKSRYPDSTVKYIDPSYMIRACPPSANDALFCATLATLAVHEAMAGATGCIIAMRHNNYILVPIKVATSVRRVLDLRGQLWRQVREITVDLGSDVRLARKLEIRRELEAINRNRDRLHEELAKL

Clc1ccc([C@H](Cn2ccnc2)OCc2csc3c(Cl)cccc23)c(Cl)c1
active: Potency ([10]; parasite line B) 3.55 µM | Potency (DIV14) 5.1 µM | Potency (N140) 3.98 µM | Potency (SC27B) 4.47 µM | Potency (W2) 2.28 µM
inactive: outcome [1] | outcome [2] | Potency [3] > 20.6 µM | Potency [4] > 20.6 µM | Potency [5] | activity change, negative = inhibition ([6]; at 25.7 µM (top of the series)) 0.1% | outcome [7] | Potency [8] | Potency [9]
-11.7%: max response [6, 14]
-11.9%: max response [6, 13]

C#C[C@@]1(OC(C)=O)CC[C@@H]2[C@@H]3CCC4=C[C@@H](OC(C)=O)CC[C@H]4[C@H]3CC[C@]21C
-9.18%: max response [6, 13] | max response [6, 14]
inactive: outcome [1] | outcome [2] | Potency [4] > 20.6 µM | Potency [5] | activity change, negative = inhibition ([6]; at 25.7 µM (top of the series)) -2.38% | Potency [8]

CNCCC=C1c2ccccc2C=Cc2ccccc21
-2.2%: max response [6, 13]
-8.1%: max response [6, 14]
inactive: outcome [1] | outcome [2] | Potency [3] > 20.6 µM | Potency [4] > 20.6 µM | Potency [5] | activity change, negative = inhibition ([6]; at 25.7 µM (top of the series)) -3.6% | Potency [8]

O=C(c1cc(C(F)(F)F)cc(C(F)(F)F)c1)N1CCC[C@@]2(CCN(c3ccccn3)C2)C1
-16.6%: max response [6, 14]
inactive: outcome [1] | outcome [2] | Potency [4] > 46 µM | Potency [5] | activity change, negative = inhibition ([6]; at 57.5 µM (top of the series)) -14.3%
-3.88%: max response [6, 13]

C[C@@]1(O)CCOC(=O)C1
inactive: outcome [1] | outcome [2] | Potency [3] > 20.6 µM | Potency [4] > 20.6 µM | Potency [5] | outcome [11] | activity change, negative = inhibition ([6]; at 25.7 µM (top of the series)) -1.74% | Potency [8]
-3.45%: max response [6, 13]
-5.01%: max response [6, 14]

C=C1CC23C[C@H]4[C@@H]5[C@@]6(C)C[C@H](OC(=O)c7ccccc7)[C@@H](OC(C)=O)[C@]57[C@@H]2[C@@H](OC(C)=O)[C@H]1[C@@H](O)[C@H]3[C@H]7N4C6
inactive: outcome [1] | activity change, negative = inhibition [12] -10.3% | outcome [2] | Potency [3] > 20.6 µM | Potency [4] > 20.6 µM | activity change, negative = inhibition ([6]; at 25.7 µM (top of the series)) -1.43%
-3.09%: max response [6, 13]
-1.64%: max response [6, 14]

COc1ccc(OC)c([C@H](O)CNC(=O)CN)c1
0.279%: max response [6, 13]
inactive: outcome [1] | activity change, negative = inhibition [12] -3.71% | outcome [2] | Potency [3] > 20.6 µM | Potency [4] > 20.6 µM | Potency [5] | outcome [11] | activity change, negative = inhibition ([6]; at 25.7 µM (top of the series)) 0.926% | outcome [7] | Potency [8] | Potency [9] | activity, negative = inhibition ([10]; parasite line A) -3.94% | activity, negative = inhibition ([10]; parasite line B) 1.53% | Potency (C2A) | Potency (CP238) | Potency (CP252) | Potency (DIV14) | Potency (JCK) | Potency (N140) | Potency (SC27B) | Potency (W2)
-0.25%: max response [6, 14]
